Hits are enriched below; roughly 19% of the tested compounds scored in any of these assays.
uPA generation: blocks generation of uPA at the cell surface. Potency, µM (highest dose often 38.3 µM), for the others: at the highest dose activity change, negative = inhibition, actives largely listed as inhibitors. 330,000 tested, 0.31% active. cell surface uPA generation assay, qHTS; active = well fitted inhibition curve with a large enough effect; inconclusive = small, poorly fitted or top-dose-only effect; inactive = no such curve, though single readings can be large or run the other way; tested in mouse RAW 264.7 cells; note: potency is the fitted concentration of half-maximal effect; nearly all actives have a fitted effect of over 55% in size
IL-1B inflam inh: blocks inflammasome-driven IL-1 beta release; THP-1 LPS/ATP IL-1B secretion, AlphaLISA, 16 h; hits give low values; activity change, % at 57.5 µM; 360,000 tested, 4.7% active; in the data active = activity change below about -50%; inconclusive = mostly about -30% to -49%
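Secreted IL-1B measured by AlphaLISA bead assay after 16 h compound exposure of THP-1 cells; compounds (final up to 57.5 uM) added 1 h before LPS (250 ng/mL) and ATP (1.25 mM) stimulation; lower signal means less secretion.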
HT1080-NT tox: kills 2HG-producing HT-1080-NT fibrosarcoma cells | HT-1080-NT fibrosarcoma viability, CellTiter-Glo ATP luminescence, 48 h | Potency, µM (titrated, usually from 46.1 µM), for the others: at the highest dose activity, negative = less viability, hits mostly cytotoxic | 360,000 tested, 1.6% active;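 note: NT is the 2HG producing partner of a matched IDH1 knockdown line; potency is the fitted concentration of half-maximal effect; 0% = DMSO-treated cells and -100% = media-only wells without cells; nearly all actives have a fitted effect of over 55% in size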
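Viability by CellTiter-Glo luminescence after 48 h compound exposure at 37C of HT-1080-NT cells (750/well, RPMI, 5% FBS). % activity scaled between DMSO wells and medium-only wells, then curve-fitted and categorized by curve class.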
HT1080 IDH1KD tx: kills HT-1080 cells with IDH1 knockdown; HT-1080 IDH1 knockdown viability, ATP luminescence, 48 h; Potency, µM (series often up to 46.1 µM), for inactives: top-dose activity, negative = toxicity, actives largely listed as cytotoxic; 360,000 tested, 2% active; AID 686971;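 note: potency is the fitted concentration of half-maximal effect; 0% = DMSO wells and -100% = cell-free medium wells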
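Cytotoxicity counter-line: IDH1KD HT-1080, 48 h, CellTiter-Glo. Curves classed by r2, magnitude and activity.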
TDP1 cell noCPT: qHTS for Inhibitors of human tyrosyl-DNA phosphodiesterase 1 (TDP1): qHTS in cells in absence of CPT | DT40 Tdp1-/- hTDP1 cells, no CPT, ATP luminescence, 48 h | Potency, µM (highest dose often 46.2 µM), for inactives: top-dose activity change, negative = growth inhibition, hits mostly inhibitors | 420,000 tested, 15% active | AID 686978, 2013; note: potency is the fitted concentration of half-maximal effect; nearly all actives have a fitted effect of over 55% in size
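Chicken DT40 Tdp1-/- cells stably complemented with human TDP1 were seeded at 400 cells/well with DMSO in place of 20 nM camptothecin. After compound pinning, cells grew at least 48 hr at 37 °C; viability read by CellTiter-Glo luminescence.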
DT40 TDP1 CPT: DT40-hTDP1 cell growth loss with CPT. 420,000 tested, 12% active. chicken DT40 Tdp1-/-;hTDP1 cells + 20 nM CPT, ATP luminescence, 48 h. Potency, µM (highest dose often 46.2 µM), inactives show at the top dose activity change, negative = growth inhibition, actives largely listed as inhibitors; note: potency is the fitted concentration of half-maximal effect; nearly all actives have a fitted effect of over 55% in size
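Chicken DT40 Tdp1-/- cells complemented with human TDP1, 400 cells/well, exposed to compounds plus 20 nM camptothecin for at least 48 h at 37 C; viability read as ATP content by CellTiter-Glo luminescence.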
* hit, by the source's call; i = inactive; u = inconclusive; x = no result shown; [ ] = dose if it differs, or a comment. Unless noted, calls come from the whole dose curve; as a rule, active = well fitted curve in the direction sought with a large enough effect; inconclusive = small, poorly fitted or top-dose-only effect, or another doubt; inactive = no such curve, though single readings can be large; an effect the other way counts as inactive or inconclusive. Unless noted, % is set by controls: 0 for no effect and ±100 for the full control effect.

SMILES	uPA generation	IL-1B inflam inh	HT1080-NT tox	HT1080 IDH1KD tx	TDP1 cell noCPT	DT40 TDP1 CPT
COc1cc(/C=C/C(=O)OC2CC3CCC2(C)C3(C)C)ccc1O (stereo not drawn)	-6%	11	-16%	u	16µM*	18µM*
COc1cc(OC)cc(-c2nnc(NC(=O)c3ccc4c(c3)OCCO4)o2)c1	-14%	-3	7%	-3%	8.2µM*	10µM*
Cc1ccccc1NC(=O)CSc1nnc(-c2ccccc2)n1-c1ccccc1	9%	-29	-6%	-6%	u	-75%
CCOc1ccc(S(=O)(=O)N(CC(=O)NN=C2CCN(C)CC2)c2ccc(C)cc2)cc1	u	0	-5%	-17%	3%	-12%
COc1ccc(C)cc1NC(=O)c1cc2c(=O)n(Cc3cccnc3)ccc2nc1C	x	x	x	x	-15%	-7%
CN(C(=O)c1ccc(COc2ccccc2Cl)o1)c1ccccc1	-7%	29	-4%	-7%	-25%	-24%
COc1ccccc1NC(=O)Nc1nc(C(N)CC(C)C)cs1 (stereo not drawn)	x	-57*	-6%	-19%	0.26µM*	2.6µM*
CCCCN(CC)C(=O)C1CCC(CNS(=O)(=O)c2cccc3nsnc23)CC1 (stereo not drawn)	-4%	-4	-3%	-11%	9.2µM*	23µM*
C=CC[C@@H](CC(=O)N[C@H](CO)Cc1ccccc1)C(=O)N[C@@H](COC(=O)[C@@H](CC=C)CC(=O)OC(C)(C)C)Cc1ccccc1	-14%	-19	-4%	-7%	u	16µM*
Cc1c(N=C(N)/N=C(\N)Nc2ccc(Br)cc2)c(=O)n(-c2ccccc2)n1C	9%	-23	-3%	-22%	u	u
CCC1(c2ccc(F)cc2)NC(=O)N(CC(=O)NCc2ccc(F)cc2)C1=O (stereo not drawn)	1%	-10	-3%	-1%	15%	-21%
Cc1ccc(C)c(OCC(O)CN2C(C)CCCC2C)c1 (stereo not drawn)	-8%	20	-6%	u	u	23µM*
COc1ccc(OC)c(-c2cc(C(=O)Nc3cccc(Cl)c3C)no2)c1	x	x	x	x	-28%	-16%
O=C(c1ccc(Cl)c([N+](=O)[O-])c1)N1CCN(C(=O)c2ccco2)CC1	-6%	7	-2%	0%	-29%	-10%
CCN1CCN(c2ccc(S(=O)(=O)N3CCOCC3)cc2NC(=O)c2ccccc2SC)CC1	0%	1	4%	-1%	-15%	-27%
O=C1c2ccccc2-c2cccnc21	-7%	10	-3%	-3%	-4%	-4%
COc1ccc(NC(=O)N(C)[C@H]2C[C@H]3c4[nH]c5ccc(-c6ccc7c(c6)OCO7)cc5c4CCN3C[C@H]2[C@H](C)O)cc1	x	-12	23µM*	23µM*	10µM*	8.2µM*
CCOC(=O)/C(C#N)=N/Nc1c(C)n(C)n(-c2ccccc2)c1=O	2%	0	-26%	-8%	16µM*	16µM*
CN(Cc1cccc(Cl)c1Cl)c1ccc(S(=O)(=O)N2CCCCC2)cc1[N+](=O)[O-]	-1%	-11	8%	4%	21µM*	u
O=C(CCc1ccccc1)NNC(=S)NCc1ccc(Cl)cc1	9%	-9	4%	8%	-15%	u
COc1cc(NC(=O)Nc2nc(C(N)CCc3ccccc3)cs2)cc(OC)c1OC (stereo not drawn)	x	u	18µM*	u	7.3µM*	u
CCOC(=O)c1c(NC(=S)Nc2ccccc2)sc2c1CCN(CC)C2	4%	-14	19%	20%	-26%	-9%
CC(=O)Nc1cccc(C(=O)Nc2cc(C(F)(F)F)ccc2-n2cncn2)c1	x	-21	1%	6%	u	u
C#CCn1c(=NC(=O)c2cc(Cl)sc2Cl)sc2cc(S(N)(=O)=O)ccc21	3%	-2	-8%	-15%	-16%	-20%
Cc1ccc(C(=O)NCC(C)NC(=O)c2ccc(C)c([N+](=O)[O-])c2)cc1[N+](=O)[O-] (stereo not drawn)	0%	-20	3%	-4%	15µM*	u
SMILES	uPA generation	IL-1B inflam inh	HT1080-NT tox	HT1080 IDH1KD tx	TDP1 cell noCPT	DT40 TDP1 CPT
COc1ccc(-c2noc(CC(=O)Nc3ccc(F)cc3F)n2)cc1	x	x	x	x	-12%	-14%
O=C(NCCCN1CCCCC1)c1ccc2c(c1)NC(=O)c1ccccc1S2	10%	-17	-20%	-8%	u	-25%
CC(=O)CC1OC(=O)C(Br)=C1NCc1ccccc1 (stereo not drawn)	19%	-100*	3.5µM*	0.89µM*	1.5µM*	0.92µM*
COc1ccc(C(=O)C(=O)N2CCN(c3ccccc3F)CC2)cc1	x	-15	18%	3%	u	u
CC(C)(C)c1csc(NC(=O)C2COc3ccccc3O2)n1 (stereo not drawn)	4%	i	-1%	-10%	u	u
COc1cccc(C(C)(O)c2nc(-c3csc4ccccc34)cs2)c1 (stereo not drawn)	x	-19	21µM*	u	-92%	u
Cc1cc(Br)c(OCc2ccc(C(=O)N/N=C3\CC4CC=CC34)cc2)c(Br)c1 (stereo not drawn)	3%	-9	-25%	u	15µM*	-29%
Cc1cc(C(N)=O)c2ccccc2n1	11%	16	1%	-9%	0%	1%
CN1CCN(C(=O)CSc2ccc(Cl)cc2)CC1	5%	-15	9%	2%	3%	9%
Cc1ccc(NCN2C(=O)C(=O)c3ccccc32)nc1	u	16	-10%	-25%	1.3µM*	2.3µM*
CCOC(=O)C1(CCCc2ccccc2)CCN(C(=O)Cn2nc(C)nc2C)CC1	2%	22	0%	-6%	u	23µM*
CCCN(CC(=O)Nc1ccccc1C)C(=O)CC(NC(=O)c1ccccc1)c1ccccc1 (stereo not drawn)	9%	-1	-10%	-8%	u	u
Cc1ccc(C2=NN(C(=O)CSc3nccn3C)C(c3ccco3)C2)cc1 (stereo not drawn)	-16%	u	18µM*	15µM*	21µM*	21µM*
CC(C)NC(=O)C(c1ccc(F)cc1)N(C(=O)CCC(=O)Nc1ccccn1)c1cccc(F)c1 (stereo not drawn)	2%	-19	0%	8%	-12%	u
c1ccc(COc2cccc(-c3cc4nc(NCCOc5ccccc5)ccn4n3)c2)cc1	x	-30	u	u	u	u
COc1ccc(-c2cc(C(=O)N3CCN(C(c4ccccc4)c4ccccc4)CC3)no2)cc1	x	-5	-1%	-16%	u	23µM*
O=S1(=O)c2ccccc2N(Cc2ccccc2F)c2ccccc21	x	x	x	x	-27%	u
CCC(c1nnnn1C1CCCC1)N1CCC(C(N)=O)CC1 (stereo not drawn)	7%	-5	16%	-6%	-3%	4%
CC(C)OC(=O)c1c(N)n(CCCN2CCOCC2)c2nc3ccccc3nc12	5%	-11	-12%	-15%	-7%	-9%
C[C@@H]1ON(C)[C@H]2C[C@H]3c4[nH]c5ccccc5c4CCN3C[C@@H]12	x	24	0%	4%	-10%	9%
